Laboratory results published in PubChem BioAssay AID1053126 (Broad Institute, 2014).
Entries with a potency or affinity are not part of this list. The source made the active and inactive calls.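 How the source made its calls: active means cell killing with a fitted half-effect concentration at or below twice the top valid dose; inconclusive means flat curve with 30 to 70 percent drop, or poor fit; inactive means the rest.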

assay: HEK293T cell cytotoxicity, dose response, cytotoxicity control, ATP luminescence, cherry-pick, set 6 (AID 1053126); settings: HEK293T viability, CellTiter-Glo ATP luminescence, 72 h; series mostly up to 26 µM

Structure (SMILES) | outcome
Clc1cccc(CN2CCN(Cc3nc(CCc4ccccc4)no3)CC2)c1 | inactive
O=c1oc2c(CN3CCCCC3)c(O)ccc2cc1-c1nc2ccccc2[nH]1 | inactive
O=C(NCc1nnnn1-c1ccc(Cl)cc1)C1CC(=O)N(c2ccc(F)cc2)C1 (stereo not drawn) | inactive
O=C(CCCN1C(=O)CSc2ncccc21)N1CCN(Cc2ccccc2)CC1 | inactive
COc1ccc(C2C(C#N)=C(N)Oc3cc(O)ccc32)cc1Cl (stereo not drawn) | inactive
CCc1cccc(OC2OC(CO)C(O)C(O)C2NC(C)=O)c1 (stereo not drawn) | inactive
O=C(CCc1c[nH]c2ccccc12)OCC(=O)c1ccccc1 | inactive
CCC(C)NC(=S)N1CCN(Cc2ccc3c(c2)OCO3)CC1 (stereo not drawn) | inactive
CC(C)C(=O)Nc1sc2c(c1C(N)=O)CCN(Cc1ccccc1)C2 | inactive
CC(=O)c1cc2c(ccc3ccccc32)oc1=O | inactive
COc1ccc(C2CC(c3cccs3)=NN2c2nc(C)c(C(C)=O)s2)cc1OC (stereo not drawn) | inactive
COc1c(Cl)cc(-c2noc(C)c2C(=O)NCc2ccc3c(c2)OCO3)cc1Cl | inactive
CN1CCc2c(sc(NC(=O)Cc3ccccc3)c2C#N)C1 | inactive
O=c1oc2cc(O)ccc2cc1S(=O)(=O)c1ccccc1 | inactive
COc1ccc(C2C3=C(CC(C)(C)CC3=O)N(C)C3=C2C(=O)CC(C)(C)C3)cc1 | inactive
CCCN1CCc2c(sc(NC(=O)C3CCN(S(=O)(=O)c4cccs4)CC3)c2C(N)=O)C1 | inactive
COCCNC(=S)N/N=C/c1ccc(-c2ccc([N+](=O)[O-])cc2)o1 | inactive
O=C(C1=NN(c2ccccc2)C2C(=O)N(c3ccccc3)C(=O)C12)c1ccccc1 (stereo not drawn) | inactive
COCCCOc1cc(NCc2ccccc2)c2ncn(C(C)C)c2c1 | inactive

Structure (SMILES) | outcome
CCn1c2ccccc2c(=O)c2ccccc21 | inactive
CCOC(=O)c1cc(-c2ccccc2)sc1NC(=O)CSc1nnc(N)s1 | inactive
COc1ccccc1C1C2=C(CC(C)(C)CC2=O)N(CC(=O)O)C2=C1C(=O)CC(C)(C)C2 | inactive
CC(=O)c1cc2ccc(O)cc2oc1=O | inactive
CSc1ccc(Cl)c(C(=O)N2CCOc3ccccc32)c1 | inactive
COc1ccccc1NS(=O)(=O)c1cc(NC(=O)CCNC(C)=O)ccc1C | inactive
CCCCN(CCCC)CC(O)Cn1c2ccccc2c(=O)c2ccccc21 (stereo not drawn) | inactive
CCOC(=O)C1=CN(CC2CCCO2)C=C(C(=O)OCC)C1c1ccccc1C(F)(F)F (stereo not drawn) | inactive
S=c1[nH]c2ccc(Cc3ccc4[nH]c(=S)[nH]c4c3)cc2[nH]1 | inactive
Cc1cccn2c(=O)c3cc(C(N)=S)c(=N)n(CCCOC(C)C)c3nc12 | inactive
CCOc1ccc(NC(=O)CN(C)C(=O)CCCNC(=O)c2ccc(Cl)cc2)cc1OCC | inactive
COc1ccc(CCNC(=O)c2cc(S(=O)(=O)N3CCCCC3)c[nH]2)cc1OC | inactive
CCOc1ccc2nc(NCCCNS(=O)(=O)c3ccc(F)cc3)c(C#N)cc2c1 | inactive
Cc1ccc(S(=O)(=O)CCC(=O)OCC(=O)Nc2cccc(S(=O)(=O)N3CCCCC3)c2)cc1 | inactive
C[C@H](NC(=O)c1nc[nH]c1C(=O)N[C@@H](Cc1ccccc1)C(=O)OC(C)(C)C)C(=O)OCc1ccccc1 | inactive
CCOc1ccc(C(=O)c2cc3ccc(O)cc3oc2=O)cc1 | inactive
Cc1cccn2c(=O)c3cc(C(N)=S)c(=N)n(CCCN4CCOCC4)c3nc12 | inactive
O=C(O)c1[nH]c2ccccc2c1C(c1cc(Br)ccc1O)c1c(C(=O)O)[nH]c2ccccc12 | inactive
O=C(NS(=O)(=O)c1ccc(Cl)s1)c1ccccc1 | inactive
